From PubChem BioAssay
Vaccinia Venus – vaccinia inhibition (Venus reporter). Vaccinia virus Venus reporter expression, fluorescence. Potency, µM (highest dose often 36.5 µM), inactives show at the highest dose activity change, negative = inhibition, actives largely listed as inhibitors. actives 0.46% (n = 330,000). AID 720580; calls by dose curve; tested in A549 cells; further: potency means the concentration at half of the fitted maximal effect; on the % scale 0 is the no-effect control and ±100 the full control effect; nearly all actives have a fitted effect of over 30% in size
VACV mCherry inh – inhibitors of vaccinia virus infection (mCherry reporter signal); Vaccinia virus mCherry reporter infection, fluorescence; Potency, µM (top dose mostly 36.5 µM), for the others: at the highest dose activity change, negative = inhibition, most hits filed as inhibitors; actives 0.63% (n = 310,000); AID 720579; calls by dose curve; tested in A549 cells; further: potency means the concentration at half of the fitted maximal effect; on the % scale 0 is the no-effect control and ±100 the full control effect; nearly all actives have a fitted effect of over 35% in size
MARV entry inh – blocks Marburg virus binding to or entry into cells; Marburg virus pseudotyped entry inhibition, cell reporter; Potency, µM (top dose mostly 37.8 µM), for inactives: at the top dose activity change, negative = inhibition, most hits filed as inhibitors; actives 1.8% (n = 300,000); AID 540276; calls by dose curve; tested in HEK293 cells; further: potency means the concentration at half of the fitted maximal effect; on the % scale 0 is the no-effect control and ±100 the full control effect
HCV inh – HCV inhibition. Huh7.5.1 HCVcc-Cre infection, luciferase reporter, 44 h. Potency, µM (highest dose often 41.8 µM), without a hit: top-dose activity change, negative = inhibition, hits mostly inhibitors. actives 3.4% (n = 340,000); further: potency means the concentration at half of the fitted maximal effect; on the % scale 0 is the no-effect control and ±100 the full control effect
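1,000 cells/well; 4 h culture; + compound; + HCVcc-Cre (~0.5 moi); 44 h; luciferase substrate, RT 15 min; read 15 sec.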
Lassa entry inh – Lassa virus entry inhibition. Potency, µM (titrated, usually from 37.9 µM), without a hit: at the highest dose activity change, negative = inhibition, hits mostly inhibitors. AID 540256. Lassa virus pseudotype entry inhibition, cell reporter. actives 1.2% (n = 300,000); calls by dose curve; tested in HEK293 cells; further: potency means the concentration at half of the fitted maximal effect; on the % scale 0 is the no-effect control and ±100 the full control effect; nearly all actives have a fitted effect of over 50% in size
HeLa G2M arrest – inducers of G2/M cell cycle arrest in HeLa cells. shares compounds with MARV entry inh. HeLa cell cycle G2/M arrest, Hoechst DNA content imaging. Potency, µM, most hits filed as inhibitors. actives 60% (n = 25)
WI-38 cytotox – toxic to WI-38 fibroblasts in PNC inhibitor counter-screen | shares compounds with MARV entry inh | WI-38 normal lung fibroblasts, ATPLite luminescence ATP viability, 24 h | Potency, µM (series often up to 46.1 µM), for the others: at the top dose activity change, negative = cytotoxicity, usual class: inhibitors | 120 tested, under 10 active | AID 2729
PNC inh conf – confirmation of perinucleolar compartment assembly inhibitors. shares compounds with MARV entry inh. PC3M PTB-GFP, PNC prevalence imaging, 16 h. Potency, µM (series often up to 46.1 µM), for inactives: at the highest dose activity, negative = PNC inhibition, hits mostly inhibitors. actives 50% (n = 120)
PC3M caspase – counter-screen for PNC inhibitors: PC3M caspase 3/7 activation; shares compounds with MARV entry inh; PC3M-GFP caspase 3/7 activation, luminescence, 24 h; activity change, positive = activation, % at 46.1 µM; 120 tested, under 10 active
HCV inh confirm – confirmation of hepatitis C virus inhibitors; shares compounds with HCV inh; HCVcc-Cre infectious virus cell assay, luciferase, inhibition; Potency, µM (highest dose often 41.8 µM), for the others: at the highest dose activity, negative = inhibition, most hits filed as inhibitors; actives 78% (n = 640); further: potency means the concentration at half of the fitted maximal effect; nearly all actives have a fitted effect of over 80% in size
HCV host tox – counter-screen for HCV inhibitors: host cell cytotoxicity; shares compounds with HCV inh; HCV host cell line cytotoxicity counterscreen; Potency, µM (highest dose often 41.8 µM), for the others: at the top dose activity change, negative = cytotoxicity, most hits filed as inhibitors; actives 22% (n = 640); AID 720576;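 further: potency means the concentration at half of the fitted maximal effect; 44 h compound exposure; on the % scale 0 is the no-effect control and ±100 the full control effect; nearly all actives have a fitted effect of over 55% in size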
Active calls of the source: *; i = inactive; ? = inconclusive; / = not tested or not shown; [ ] = dose if it differs, or a comment. Most compounds without a hit are left out; they make up all but 4.6% or so of the library. Unless noted, the call rests on the fitted dose curve; in most records, active means well fitted curve in the direction sought with a large enough effect; inconclusive means small, poorly fitted or top-dose-only effect, or another doubt; inactive means no such curve, though single readings can be large; an effect the other way counts as inactive or inconclusive.

SMILES | Vaccinia Venus | VACV mCherry inh | MARV entry inh | HCV inh | Lassa entry inh | HCV inh confirm | HCV host tox | others
O=C(N/N=C/c1cc(Cl)ccc1O)C(=O)Nc1ccccc1OC(F)(F)C(F)F | ? | 14µM* | ? | ? | ? | / | / | WI-38 cytotox=-8%;PNC inh conf=?;PC3M caspase=6
CCOc1ccc(CNc2cc(C)nc3nc(-c4cccc(C)c4)nn23)cc1OC | -18% | i | / | / | -19%[46.1 µM] | / | /
Cc1cc(C)nc(NCC(O)CNc2ccccc2Cl)n1 (configuration not stated) | -23% | -27% | -46% | ? | -18% | 28µM* | 12%
COc1ccc(C(CNC(=O)c2oc3ccc(OC)cc3c2C)N2CCCC2)cc1 (configuration not stated) | -21% | -26% | ? | ? | ? | / | /
CCOc1cc2nc3c4ccccc4n(C)c3nc2cc1OCC | -14% | i | 13% | -1% | -4% | / | /
COc1ccc(CNC(=O)Cn2nnc(-c3ccc(C(F)(F)F)cc3)n2)cc1 | -8% | -12% | / | / | -4%[46.1 µM] | / | /
Cc1ccc(Cl)cc1N(CC(=O)N1CCCCCC1)S(C)(=O)=O | -12% | -15% | 7% | 9% | 9% | / | / | WI-38 cytotox=6%;PNC inh conf=8%;PC3M caspase=-6
CC[n+]1c(/C=C2\Sc3ccccc3N2C)ccc2cccc(C)c21 | i | 14µM* | ? | 2.8µM* | ? | 2.5µM* | 2.5µM*
CNC(=S)N/N=C/c1cn(CCOc2ccccc2OC)c2ccccc12 | 7.1µM* | 4.5µM* | ? | ? | -28% | / | / | WI-38 cytotox=-2%;PNC inh conf=?;PC3M caspase=2
CC12CC[C@H]3[C@@H](CCC4(O)C[C@H](O)CCC34/C=N/NC(=O)Cc3ccccc3)C1(O)CCC2C1=CC(=O)OC1 (some centres not stated) | ? | ? | ? | 8% | ? | / | /
COc1ccc(-c2sc3ccc(N4CCOCC4)cc3c2C#CCO)cc1 | ? | -16% | / | 3.2µM* | / | 4.4µM* | 5µM*
Cc1ccccc1C(=O)Nc1ccccc1-c1nnn(CC(=O)Nc2ccc3c(c2)OCCO3)n1 | / | / | ? | 5µM* | -20% | ? | -11%
O=C(CCCn1c(=O)c2cccn2c2ccccc21)Nc1cccc(Cl)c1 | -9% | -13% | / | / | ? | / | /
COc1cc(=O)n2c(c1C(=O)NCc1ccco1)CCN(Cc1cccc(C)n1)CC2 | 1% | -10% | / | / | / | / | /
Oc1ccc(-c2nc(-c3ccc(F)cc3)c(-c3ccncc3)[nH]2)cc1 | -12% | -6% | 5µM* | ? | ? | / | / | HeLa G2M arrest=?
C=Cc1ccc(CSc2nc(-c3ccc(Cl)cc3)nc3c2Cc2c(CO)cnc(C)c2O3)cc1 | 0% | 6% | / | / | 6%[46.1 µM] | / | /
CCOc1ccc2nc(N/C(N)=N/C(=S)Nc3cccc(C)c3)nc(C)c2c1 | -14% | -7% | 0% | 5.6µM* | 1% | 7.9µM* | -19%
COc1cccc(NC(=O)[C@@H]2CC(=O)n3cnnc3S2)c1 | / | / | 14% | / | / | / | /
NC[C@](O)(CS(=O)(=O)O)c1ccc(Cl)cc1 | / | / | -5% | / | / | / | /
CCn1c2c(c(=O)n3ncc(C(=O)N4CCN(c5ccc(Cl)cc5)CC4)c13)CN(Cc1ccc(OC)cc1)CC2 | -28% | ? | / | / | ? | / | /
